Drawing on PubChem BioAssay (Tox21), this text covers Potency, activity change, positive = activation and max response for eight compounds.

Assay [1] can be described thus: qHTS assay to identify small molecule agonists of the hypoxia (HIF-1) signaling pathway - cell viability counter screen (AID 1224844; calls by dose curve; further: nearly all actives have a fitted effect of over 50% in size). In a few lines:
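Tox21 10K compounds were added to HRE-bla ME-180 cells (0.5% dialyzed FBS) and incubated 17 hrs at 37C; ATP-based CellTiter-Glo luminescence then reported cell viability in the same wells.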
On the technique in general: qHTS replaces the single test concentration by a dilution series.

A short description of assay [2]: qHTS assay to identify small molecule agonists of H2AX (AID 1224845; active means well fitted activation curve with a large enough effect in the signal ratio in the repeat runs, not every such curve was filed as active; the % refers to the signal ratio). A digest of the protocol:
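Wild-type CHO-K1 cells plated overnight, then exposed 3 hr at 37C to compounds at 15 concentrations (0.76% DMSO). Lysed, then HTRF anti-pH2AX(S139)-cryptate/anti-H2AX-d2 detection after 24 hr at room temperature; emissions 665 and 620 nm.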

A short description of assay [3]: qHTS assay to identify small molecule agonists of H2AX - cell viability counter screen (AID 1224847; calls by dose curve; further: nearly all actives have a fitted effect of over 30% in size; further: potency means the concentration at half of the fitted maximal effect). A digest of the protocol: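 Cells plated first: CHO-K1, 1000 per well in 10% FBS medium, incubated overnight at 37C. Then 15-point compound titration added (final DMSO 0.76%) for 3 hr. Finally CellTiter-Glo added and luminescence read.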
Assay [4] is described as follows: qHTS assay to identify small molecule agonists of the estrogen related receptor (ERR) signaling pathway from Tox21 library (AID 1224849; calls by dose curve; further: nearly all actives have a fitted effect of over 15% in size). The settings on record: ERR reporter cell line, ONE-Glo luciferase, 18 h; at 92.4 µM (top of the series) unless noted. A digest of the protocol:
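Agonist signal is luciferase luminescence from an ERR reporter cell line treated 18 h at 37 C with DMSO-dissolved compounds, read 30 min after ONE-Glo addition at room temperature.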

Assay [5] is described as follows: qHTS RealTime-Glo MT Cell Viability Assay in HepG2 cells - 24 hour (AID 1224867). Further: nearly all actives have a fitted effect of over 50% in size. A digest of the protocol:
(§1)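 Compound treatment began 5 h after plating HepG2 cells (600/well) with NanoLuc luciferase and prosubstrate. Plates stayed at 37 C for 40 h; luminescence was captured at six time points, 0 h through 40 h.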

A short description of assay [6]: qHTS RealTime-Glo MT Cell Viability Assay in HEK293 cells - 32 hour (AID 1224868). Further: nearly all actives have a fitted effect of over 50% in size. Further: potency means the concentration at half of the fitted maximal effect. A digest of the protocol: (§2)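 Quantitative high-throughput screen of the Tox21 10K library in HEK293: cells and RealTime-Glo reagents plated together, compound added at 5 h, luminescence monitored through 40 h at 37 C.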
Assay [7] in a line: A CellTox Green Cytotoxicity Assay to monitor cytotoxicity in HEK293 cells - 0 hour (AID 1224869). Further: nearly all actives have a fitted effect of over 50% in size. In a few lines:
(§3)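 Cytotoxicity was tracked continuously in HEK293 cells by a DNA-binding dye excluded from viable cells. Compounds were transferred in DMSO 5 h after seeding; fluorescence was recorded at intervals up to 40 h.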

Assay [8] is described as follows: qHTS RealTime-Glo MT Cell Viability Assay in HepG2 cells - 40 hour (AID 1224870). Further: nearly all actives have a fitted effect of over 50% in size. In a few lines: (§4)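 HepG2 cells mixed with RealTime-Glo MT reagents (NanoLuc plus cell-permeant prosubstrate) were seeded at 600 cells/well, incubated 5 h at 37 C/5% CO2, then pinned with compounds in DMSO; nonlytic luminescence tracked viability during 40 h treatment.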
Assay [9] can be described thus: A CellTox Green Cytotoxicity Assay to monitor cytotoxicity in HEK293 cells - 40 hour (AID 1224871). Further: nearly all actives have a fitted effect of over 45% in size. Further: potency means the concentration at half of the fitted maximal effect. In a few lines:
as §3

Assay [10] is described as follows: qHTS RealTime-Glo MT Cell Viability Assay in HEK293 cells - 16 hour (AID 1224872). In a few lines: as §2
Assay [11] can be described thus: qHTS RealTime-Glo MT Cell Viability Assay in HepG2 cells - 8 hour (AID 1224873). Further: nearly all actives have a fitted effect of over 55% in size. A digest of the protocol: as §4
Assay [12] can be described thus: qHTS RealTime-Glo MT Cell Viability Assay in HEK293 cells - 40 hour (AID 1224874). Further: nearly all actives have a fitted effect of over 50% in size. Further: potency means the concentration at half of the fitted maximal effect. The conditions noted are these: RealTime-Glo luminescence; max response: active compounds read low. In a few lines:
(§5)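 Nonlytic bioluminescent viability monitoring. HEK293 at 600 cells/well with reagent; 5 h settle; compound transfer by pintool; plates held at 37 C and read at set time points.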

The nature of assay [13]: A CellTox Green Cytotoxicity Assay to monitor cytotoxicity in HEK293 cells - 24 hour (AID 1224875). Further: nearly all actives have a fitted effect of over 45% in size. In a few lines: as §3
A short description of assay [14]: A CellTox Green Cytotoxicity Assay to monitor cytotoxicity in HepG2 cells - 16 hour (AID 1224876). Further: nearly all actives have a fitted effect of over 45% in size. A digest of the protocol: (§6)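 Real-time, homogeneous cytotoxicity readout: dead-cell DNA staining by CellTox Green in HepG2 monolayers, fluorescence measured at timed intervals up to 40 h of continuous compound exposure.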
Assay [15] in a line: qHTS RealTime-Glo MT Cell Viability Assay in HepG2 cells - 32 hour (AID 1224877). Further: nearly all actives have a fitted effect of over 55% in size. A digest of the protocol:
as §1

Assay [16] can be described thus: A CellTox Green Cytotoxicity Assay to monitor cytotoxicity in HepG2 cells - 24 hour (AID 1224878). Further: nearly all actives have a fitted effect of over 45% in size. A digest of the protocol: as §6
Assay [17] in a line: A CellTox Green Cytotoxicity Assay to monitor cytotoxicity in HepG2 cells - 40 hour (AID 1224879). Further: nearly all actives have a fitted effect of over 40% in size. Further: potency means the concentration at half of the fitted maximal effect. In a few lines: as §6
Assay [18] is described as follows: qHTS RealTime-Glo MT Cell Viability Assay in HEK293 cells - 0 hour (AID 1224880). In a few lines: as §5
The nature of assay [19]: qHTS assay to identify small molecule antagonists of the estrogen related receptor (ERR) signaling pathway from Tox21 library (AID 1224848). Further: nearly all actives have a fitted effect of over 50% in size. A digest of the protocol: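 Cells: ERR line, 2,000/well; 6 h preincubation 37 C/5% CO2. Cpd in DMSO via pin tool; 18 h, 37 C. ONE-Glo, 30 min RT, luminescence.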
Assay [20] in a line: qHTS assay to identify small molecule agonists of the hypoxia (HIF-1) signaling pathway (AID 1224846; active means well fitted activation curve with a large enough effect in the signal ratio in the repeat runs, not every such curve was filed as active; the % refers to the signal ratio). In a few lines: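 Steps: seed ME-180 HRE-bla cells (2,000/well, 0.5% dialyzed FBS); incubate 5 hrs at 37C; pin-transfer compounds or DMSO; incubate 17 hrs; add LiveBLAzer B/G substrate CCF4-AM; measure reporter activation by FRET.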

SMILES strings stand for the structures. Unmarked numbers belong to inactive results. Results filed as inconclusive are left out. Calls of active or inactive are those of the source. Unless noted, the call rests on the fitted dose curve; in most records, active means well fitted curve in the direction sought with a large enough effect in the repeat runs; inconclusive means weak or mixed curves; inactive means no such curve, though single readings can be large; an effect the other way counts as inactive or inconclusive.
On the % scale 0 is the no-effect control and ±100 the full control effect.

As for `COC(=O)/C=C(\C)OP(=O)(OC)OC`, the Potency entry in [1], in assay [2], in [3], in assay [5], in assay [6] and in assay [7] was “inactive” in each case. Besides, the Potency entry in assay [8], in [9], in assay [10], in [11], in assay [13] and in assay [14] was “inactive” throughout. Also, the Potency result in assay [15], in assay [16], in assay [17] and in assay [18] was “inactive” each time. Also, in [4], the activity change, positive = activation was -31.3%. For the same compound, the max response in assay [12] was -4%.

Consider `COP(=S)(OC)Oc1ccc([N+](=O)[O-])c(C)c1`, for which the Potency result in assay [1], in assay [2], in [3], in assay [5], in [6] and in assay [7] was “inactive” each time. Moreover, the Potency entry in assay [8], in assay [9], in assay [10], in assay [11], in [13] and in [14] was “inactive” throughout. Further, the Potency entry in assay [15], in assay [17] and in assay [18] was “inactive” each time. Also, the activity change, positive = activation in [4] was -19.2%. For the same compound, in assay [12], the max response is -0.352%.

For `c1ccc2c(c1)cc1ccc3cccc4ccc2c1c34`, the Potency result in assay [1], in [2], in assay [3], in assay [19], in assay [5] and in assay [6] was “inactive” throughout. Besides, the Potency result in assay [7], in assay [8], in assay [9], in assay [11], in assay [13] and in assay [14] was “inactive” each time. Besides, the Potency result in assay [15] and in assay [18] was “inactive” in each case. Further, the activity change, positive = activation in assay [4] was 61.3% (active). In assay [12], the max response was -10.6%. Moreover, in assay [17], the Potency is 7.05 µM (active).

For the compound `Oc1cc(Cl)c(Cl)c(Cl)c1Cl`, the Potency entry in [1], in assay [2], in [5], in assay [7], in [8] and in assay [9] was “inactive” in each case. For the same compound, the Potency result in assay [11], in [13], in assay [14], in [15], in assay [16] and in [18] was “inactive” each time. In addition, the Potency in assay [3] was 49.3 µM (active); in assay [6], 47.8 µM (active); in assay [12], 47.8 µM (active). The activity change, positive = activation in assay [4] was -60.7%.

Consider `O=C(O)[C@H](O)[C@@H](O)C(=O)O`, for which the Potency result in [1], in assay [2], in assay [3], in [5], in [6] and in [7] was “inactive” throughout. Further, the Potency entry in [8], in [9], in [11], in assay [13], in assay [14] and in assay [15] was “inactive” in each case. Besides, the Potency entry in assay [16], in [17] and in [18] was “inactive” each time. Moreover, in [12], the max response was 5.57%.

For `CC#C[C@]1(O)CC[C@H]2[C@@H]3C[C@H](C)C4=CC(=O)CC[C@]4(C)[C@H]3CC[C@@]21C`, the Potency entry in assay [1], in [20], in assay [3], in assay [5], in [7] and in assay [8] was “inactive” in each case. Also, the Potency result in assay [9], in assay [10], in [11], in [13], in assay [14] and in [15] was “inactive” in each case. Moreover, the Potency entry in assay [16] was “inactive”.

On to `CCC(C)Br` (stereo not given), for which the Potency entry in [1], in [20], in assay [3], in assay [5], in assay [6] and in assay [7] was “inactive” in each case. The Potency entry in assay [8], in assay [9], in assay [11], in assay [13], in assay [14] and in [15] was “inactive” throughout. For the same compound, the Potency result in assay [17] and in [18] was “inactive” in each case.

As for `CC(C)N(C(=O)SC/C(Cl)=C/Cl)C(C)C`, the Potency result in assay [1], in assay [20], in assay [5], in assay [6], in [7] and in assay [8] was “inactive” throughout. Moreover, the Potency entry in assay [11], in assay [13], in assay [14], in assay [15], in [16] and in assay [17] was “inactive” in each case. For the same compound, the Potency result in [18] was “inactive”. In [9], the Potency is 43.9 µM (active).
